# According to PubChem BioAssay (NCATS):
# Inconclusive results are not listed. The source made the active and inactive calls. Calls come from the whole dose curve; as a rule, active = well fitted inhibition curve with a large enough effect; inconclusive = small, poorly fitted or top-dose-only effect; inactive = flat fitted curve, though single readings scatter.
# Biological target: Calcium and integrin-binding protein 1 (Homo sapiens) (UniProt Q99828)
# Assay: Primary qHTS for Identification of Calcium Integrin Binding Protein 1 (CIB1) Competitor (AID 1508620);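 note: GST tagged CIB1 binding a fluorescein labelled alphaIIb integrin peptide tracer; top concentration of the series differs between compounds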
# Conditions: CIB1-GST / FITC-alphaIIb peptide fluorescence polarization; series mostly up to 114 µM; activity change, negative = inhibition: at the top concentration
# In short: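 CIB1-GST (1 uM final) and compound incubated 15 min at room temperature before adding FITC-alphaIIb peptide tracer (100 nM final). Competition for binding read by fluorescence polarization (ex 480, em 540) after another 15 min at room temperature.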
# % is set by controls: 0 for no effect and ±100 for the full control effect.
# Calcium and integrin-binding protein 1 (Homo sapiens), sequence (Q99828 whole entry, looked up): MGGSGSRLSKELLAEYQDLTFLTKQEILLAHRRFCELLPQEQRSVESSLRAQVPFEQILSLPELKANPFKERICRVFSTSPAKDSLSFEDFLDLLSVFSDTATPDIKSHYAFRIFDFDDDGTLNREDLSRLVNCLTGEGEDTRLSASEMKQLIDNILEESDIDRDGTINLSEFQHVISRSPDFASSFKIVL
row,SMILES,"activity change, negative = inhibition"
1,CCC(C)(CCN1CCOCC1)N(Cc1cc2ccccc2n(C)c1=O)C(=O)C1CCCCC1 (configuration not stated),2.28% (inactive)
2,CC1=C(C(=O)Nc2nc3ccccc3s2)C2(CCCC2)N=C(Nc2nc3ccccc3o2)N1,-0.823% (inactive)
3,O=C(CNC(=O)C1CCCC1)OC(C(=O)Nc1cc(C(F)(F)F)ccc1Cl)c1ccccc1 (configuration not stated),2.28% (inactive)
4,O=C(Cc1ccccc1)Nc1ncnc2c1C(c1ccccc1)c1c(ccc3ccccc13)O2 (configuration not stated),7.96% (inactive)
5,CCOc1cc(CCNC(=O)c2cc3sccc3n2Cc2ccccc2)cc(F)c1OCC,4.75% (inactive)
6,O=C(O)c1ccc(-c2noc(-c3cccc(Cl)c3)n2)cc1,0.425% (inactive)
7,O=C(CNC(=O)c1ccc(-c2ccccc2)cc1)OC(C(=O)Nc1cc(C(F)(F)F)ccc1Cl)c1ccccc1 (configuration not stated),-0.854% (inactive)
8,CCOC(=O)c1c(-c2ccc(OC)cc2)csc1NC(=O)C1CCCO1 (configuration not stated),4.47% (inactive)
9,COc1cccc(C2c3c(ncn(-c4ccccc4C#N)c3=N)Oc3ccc4ccccc4c32)c1 (configuration not stated),-0.988% (inactive)
10,Cc1c(P(=S)(c2ccccc2)c2ccccc2)[n+]2ccccc2n1CCCCCc1ccccc1,-9.46% (inactive)
11,Cc1cc(C)n2ncc(C(=O)Nc3ccc(Br)cc3)c2n1,1.73% (inactive)
12,Fc1cccc(CNc2ncnc3ccc(-c4cccc(Cl)c4)cc23)c1,-1.5% (inactive)
13,O=C(NCCc1nc2ccccc2n1CCOc1cccc(Br)c1)C1CCCCC1,4.92% (inactive)
14,O=[N+]([O-])c1ccccc1CSc1nc2ncc(Br)cc2[nH]1,1.76% (inactive)
15,Cc1ccnc(NC(=S)N2CCN(C)CC2)c1,2.32% (inactive)
16,CCCC(C)NC(=O)Cn1nc(-c2ccc(C)cc2)ccc1=O (configuration not stated),1.66% (inactive)
17,Cc1cc(C)nc(/N=C(\NC#N)N2CCN(c3cccc(C(F)(F)F)c3)CC2)c1,0.919% (inactive)
18,Cc1ccc(OCCn2c(CCNC(=O)OC(C)(C)C)nc3ccccc32)cc1,1.28% (inactive)
19,Nc1cccc(S(=O)(=O)N2CCN(S(=O)(=O)c3c(F)cccc3F)CC2)c1,1.36% (inactive)
20,CC(Cc1cnccn1)Nc1cnc2c(O)ccc(C(=O)O)c2c1 (configuration not stated),-8.37% (inactive)
21,N=c1c2c(ccn1Cc1ccccc1)Oc1ccc3ccccc3c1C2c1ccccc1 (configuration not stated),9.47% (inactive)
22,C/C(=C\c1ccc2c(c1)OCCO2)C1Nc2cccc3cccc(c23)N1,8.92% (inactive)
